We go through 33 molecules from PubChem BioAssay (NCI).

The panel holds about 83,000 compounds, 20% with a hit somewhere; the sample as a whole holds those more often.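 Cell lines were cultured in 96-well plates, exposed to a single compound concentration, and assessed for percent growth 48 hours later.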 Active and inactive are the calls of the source. Rule for the calls: active = growth percent below 10; inactive = the rest.

The subject of the experiment is T-47D breast. As to the kind of experiment: NCI-60 one-dose screen, 48 h (100 = growth as untreated, 0 = no growth, -100 = all killed). The note with it: 10 µM unless noted.
Take `CCN(CC)CCCNc1ccc(Nc2ccc(OC)cc2)cc1`: the growth is 118% (inactive).
The result for `COc1ccc(-c2c(N)n[nH]c2-c2ccc(Cl)cc2O)cc1OC` reads 91.2% (inactive).
Turning to `c1csc(-c2c3ccc(=[N+]4CCCCC4)cc-3oc3cc(N4CCCCC4)ccc23)c1`, the growth was -60.7% (active).
As to `NS(=O)(=O)c1ccc(-n2nc(C(=O)N/N=C\c3ccc(F)cc3)cc2-c2ccc(Cl)cc2)cc1`, the growth is 79.5% (inactive).
To `CCN(CC)c1ccc(C(=O)c2ccc(N(CC)CC)cc2)cc1` belongs 20.1% (inactive); to `O=S(=O)(O)c1ccc(N/N=C/c2ccccc2Cl)cc1`, 106% (inactive); to `CC(C)(C)OC(=O)Nc1ccc2c(c1)C(NC(=O)Nc1cccc(C#N)c1)CC(C)(C)O2` (stereo not drawn), 34.2% (inactive).
The result for `CCCCCCCCCCCC(c1ccccc1)[N+](C)(C)C` (stereo not drawn) reads 2.28% (active); that for `COc1ccc(C(=NN=C(N)N)c2ccc(OC)cc2)cc1`, 8.87% (active); that for `COc1ccc(NC(=O)CSc2nnc(-c3cc(-c4ccccc4)nc4ccccc34)n2-c2ccccc2)cc1`, 78.4% (inactive).
The result for `O=C(NC(CSSCC(NC(=O)c1ccccc1)C(=O)O)C(=O)O)c1ccccc1` (stereo not drawn) reads 99.4% (inactive); that for `Cn1c(=O)c2[nH]c(NN)nc2n(C)c1=O`, 104% (inactive).
As for `N/C(=N/N=C/c1ccccc1)N/N=C\c1ccccc1`, the growth was 37.6% (inactive).
In the case of `CCN(CCNc1ccc(C)c2sc3ccccc3c(=O)c12)CC(C)(C)O`, the growth was 80.7% (inactive).
To `N#Cc1nc(C#N)c(Sc2ccccc2)c(Sc2ccccc2)c1Sc1ccccc1` belongs -71.7% (active).
To `COc1ccc(C(=O)Nn2c(NCC(=O)N3c4ccccc4Sc4ccccc43)nnc2-c2ccc(O)cc2)cc1` belongs 106% (inactive); to `CCC1(C2CCCC2)NC(=O)NC1=O` (stereo not drawn), 93.4% (inactive); to `Cn1c(=O)c2c(nc(Cl)n2CCl)n(C)c1=O`, 103% (inactive).
To `O=C(CCCCCCSc1nc(-c2ccccc2)cc(-c2ccc(Cl)cc2)n1)NO` belongs -13.7% (active); to `CC1(C)CC(=O)CC2(C1)N=C(N)Nc1nc3ccccc3n12` (stereo not drawn), 106% (inactive).
Take `COc1ccccc1N1C(=O)/C(=C/C2=Cc3ccccc3OC2)SC1=S`: the growth was 89.7% (inactive).
To `O=C(CSc1nccc(Nc2ccc(S(=O)(=O)Nc3nccs3)cc2)n1)c1ccc(F)cc1` belongs 84% (inactive).
Turning to `O=C1Nc2ccccc2/C1=C/c1cn(C(=O)c2c(Cl)cccc2Cl)c2ccccc12`, the growth is 47.7% (inactive).
The result for `N=C1CCC(=N)c2c1c(O)c1ccccc1c2O` reads 89.5% (inactive); that for `Cc1ccc(S(=O)(=O)N/N=C\c2cc(Cl)ccc2O)cc1`, 86% (inactive).
Consider `COc1ccc(-c2[nH]c(=S)n(C(CC3(C)NCC(=O)N3n3c(-c4ccccc4)cc(C)nc3=S)c3ccc(OC)cc3)c(=O)c2Br)cc1` (stereo not drawn), for which the growth is 22.8% (inactive).
To `COc1cc(N2C(=O)c3nccnc3C2=O)cc(OC)c1OC` belongs 96.9% (inactive); to `COc1ccc(Cl)cc1NC(=O)C(Br)C(Br)C(=O)O` (stereo not drawn), 19.9% (inactive).
The result for `CS(=O)(=O)c1ccc(Nc2nc(N[C@H]3CCCC[C@H]3N)nc3cc[nH]c(=O)c23)cc1` reads -3.45% (active).
On to `O=c1oc2ccccc2c(Cl)c1Cl`, for which the growth was 43.1% (inactive).
The result for `COc1ccc(NC(=O)CSc2nnc(-c3cc(-c4ccc(S(N)(=O)=O)cc4)nc4ccccc34)n2-c2ccccc2)cc1` reads 58.2% (inactive).
To `Cc1ccc(C2SCC(=O)N2Cc2ccccc2)cc1` (stereo not drawn) belongs 95.2% (inactive).
To `N#C/C(=C\c1ccc(-c2ccccc2F)o1)c1nc(-c2ccco2)cs1` belongs 14.5% (inactive).
